Screening data: PubChem BioAssay, several laboratories
Rows were chosen to be rich in hits. Some 1.5% of all compounds tested hit in one or more screens of this group.
GLD-1 TGE inh – GLD-1-TGE RNA interaction inhibition (C. elegans). Q17339. purified GLD-1 + fluorescein TGE RNA, fluorescence polarization. inhibition, % at 5.96 µM. actives 0.44% (n = 320,000). AID 2280;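 active = percent inhibition above a per-plate cutoff, the plate mean of test compounds plus 3 SD, cut at about 30% in these data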;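 note: 0% = DMSO wells with GLD-1 and probe and 100% = wells lacking GLD-1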
Target sequence (Q17339 whole entry, looked up): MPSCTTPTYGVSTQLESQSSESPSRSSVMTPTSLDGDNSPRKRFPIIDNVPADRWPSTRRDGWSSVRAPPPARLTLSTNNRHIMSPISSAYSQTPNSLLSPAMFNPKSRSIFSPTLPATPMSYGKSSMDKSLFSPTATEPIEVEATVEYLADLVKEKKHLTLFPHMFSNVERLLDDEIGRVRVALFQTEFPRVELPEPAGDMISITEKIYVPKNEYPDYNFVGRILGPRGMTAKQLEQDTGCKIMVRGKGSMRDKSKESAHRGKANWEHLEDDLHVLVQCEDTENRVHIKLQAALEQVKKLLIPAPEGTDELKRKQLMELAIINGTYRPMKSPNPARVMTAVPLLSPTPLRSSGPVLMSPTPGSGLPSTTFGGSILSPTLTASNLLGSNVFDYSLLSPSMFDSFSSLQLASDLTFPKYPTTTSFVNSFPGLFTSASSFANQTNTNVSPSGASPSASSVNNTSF
Bcl-xL primary – Bcl-xL (human) inhibition; GST-Bcl-xL / FITC-Bim BH3 peptide fluorescence polarization; actives 0.7% (n = 320,000); AID 2129; inhibition, % at 10.9 µM;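 active = inhibition above the mean of all tested compounds plus 3 SD, cutoff set per campaign, cut at about 30% in these data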;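 note: 0% = DMSO wells and 100% = unlabeled Bim-BH3 peptide competitor; inhibitors lower millipolarization by displacing the labeled peptide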
E coli Lon inh – inhibits E. coli Lon protease. actives 0.42% (n = 360,000). inhibition, % at 7.94 µM. purified E. coli Lon protease, fluorescence polarization. AID 602123. P0A9M0; in the data active = inhibition above about 13%, passing the limit was not always enough;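 note: 0% = enzyme with probe and DMSO and 100% = no enzyme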
EBV gp42 inh – blocks Epstein-Barr virus glycoprotein 42 binding; Q1HVG2; Fluorescence polarization binding assay, mP read-out; inhibition, % (tested at 21.74 µM); actives 0.42% (n = 220,000); AID 1085; in the data active = inhibition above about 50%
MCL1 BIM primary – MCL1-BIM-BH3 interaction inhibition (human) | Q07820 | GST-MCL1 / FITC-Bim-BH3 fluorescence polarization | inhibition, % at 10.9 µM | actives 0.68% (n = 320,000) | AID 2057;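 active = inhibition above the mean inhibition of all tested compounds plus 3 SD, set per campaign, cut at about 40% in these data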;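 note: 0% = DMSO wells and 100% = unlabeled Bim-BH3 peptide control; higher means more loss of mP so more displacement of Bim peptide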
MEX-5 binding – C. elegans MEX-5 TCR-2 RNA binding activity; Q9XUB2; MEX-5/FITC-TCR2 RNA binding, fluorescence polarization; hits give low values; activity score (negative = inhibition of binding), % at 10 µM; actives 0.38% (n = 300,000); AID 1832;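 active = inhibition past about -25% in most replicates, and total fluorescence under double the plate's negative control median, limit read from the data; inconclusive = replicates evenly split on the limit, or fluorescence at least double controls; inactive = too little inhibition in most replicates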;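 note: 0% = DMSO and -100% = 5 µM competing unlabeled TCR2 RNA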
Bcl-xL conf – counter-screen for MCL1 inhibitors: confirmation of human Bcl-xL inhibitors; AID 2166; shares compounds with MCL1 BIM primary; GST-Bcl-xL / FITC-Bim BH3 peptide FP binding; actives 54% (n = 1,700); inhibition, % at 10.9 µM;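 active = inhibition above a cutoff equal to the mean inhibition of all tested compounds plus 3 SD, cut at about 30% in these data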;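 note: 0% = DMSO wells and 100% = unlabeled Bim BH3 control peptide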
MCL1 inh confirm – confirmation of human MCL1 and BIM-BH3 interaction inhibitors; shares compounds with MCL1 BIM primary; GST-MCL1 / FITC-Bim-BH3 fluorescence polarization; inhibition, % at 10.9 µM; actives 61% (n = 1,700); AID 2168;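 active = inhibition above the average of all tested compounds plus 3 SD, cut at about 40% in these data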;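 note: 0% = DMSO wells and 100% = unlabeled Bim-BH3 control peptide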
* = called active by the depositor; ? = inconclusive; . = not tested or not shown.

SMILES	GLD-1 TGE inh	Bcl-xL primary	E coli Lon inh	EBV gp42 inh	MCL1 BIM primary	MEX-5 binding	Bcl-xL conf	MCL1 inh confirm
O=C(NCc1ccco1)c1ccc2c(=O)n(-c3ccccc3)c(=S)[nH]c2c1	3	5	2	-20	7	0	.	.
CC1(C)CCN2CCC(C)(C)c3c(O)ccc1c32	77*	141*	-145	.	170*	-15	29	25
COc1cc(NS(=O)(=O)c2ccc(C)cc2)c2ncccc2c1	-2	3	1	-24	6	0	.	.
COc1ccc(CC(=O)Nc2cc(Cl)ccc2C(=O)O)cc1	-3	5	2	1	1	-2	.	.
O=c1ccc2cc3c([nH]c4ccc(Br)cc43)oc-2c1O	8	46*	-32	-15	85*	-79*	24	69*
Cc1ccc(N(CC(=O)NCc2ccco2)C(=O)CNS(=O)(=O)c2ccccc2)c(C)c1	-3	6	3	.	42*	1	3	-15
O=C(OCCN1C(=O)c2ccccc2C1=O)c1ccc(S(=O)(=O)N2CCCCCC2)cc1	12	0	10	9	-4	.	.	.
COc1cc([C@@H]2[C@H]3CNCC=C3C(C#N)=C(N)C2(C#N)C#N)ccc1OC(C)C	-21	-1	-62	1	-13	-8	.	.
CCN1CCN(C(=O)CN2C(=O)COc3ccc(S(=O)(=O)N4CCOCC4)cc32)CC1	1	1	8	.	-4	1	.	.
COc1ccc(NC(=O)c2ccco2)cn1	60*	70*	16	.	75*	-13	64*	86*
CC(=O)OCC1=C(C(=O)O)N2C(=O)C(NC(=O)c3ccc(COc4c(C)cccc4Cl)o3)C2SC1 (stereo not given)	-3	25	-1	-6	43*	3	17	51*
COc1ccc(C(=O)OCC(=O)NC23CC4CC(CC(C4)C2)C3)c(O)c1	.	.	-5	.	.	.	.	.
O=C1/C(=C2\C(=O)N(Cc3ccc(F)cc3)c3ccccc32)SC(=S)N1CCS(=O)(=O)O	-4	21	-4	.	43*	-10	23	39
CNc1cccccc1=S	28	54*	1	11	78*	-7	28	27
O=C(Nc1nc2c(s1)CCCC2=O)c1cnccn1	3	1	-8	1	-6	-1	.	.
CC(C)C[C@H](NC(=O)C1CC(=O)N(c2ccc3c(c2)OCO3)C1)C(=O)NC1CCCC1 (stereo not given in full)	38*	56*	9	.	56*	-21	49*	59*
COc1ccc(CCNc2c(C=O)c(=O)[nH]c3ccccc23)cc1OC	5	0	3	.	-2	1	.	.
Cc1cc(C)c2c(c1)NC(C(=O)O)C1CC=CC21 (stereo not given)	3	69*	-11	.	115*	-38*	45*	92*
O=C(Cc1ccc(S(=O)(=O)N2CCOCC2)s1)Nc1nc2c(s1)CCCC2	66*	80*	-1	-11	102*	-2	32*	52*
COc1ccc(/C=C/C(=O)NC(=S)Nc2cc([N+](=O)[O-])ccc2O)cc1OC	0	7	5	17	41*	0	15	28
C=CCOc1ccc(CNn2cn[nH]c2=S)cc1OC	-6	-3	-1	-3	-18	0	.	.
Cc1ccc[n+](-c2[nH]c(=O)sc2/C=N/NC(=O)c2ccccc2[O-])c1	31*	44*	6	53*	75*	-27*	39*	56*
O=C1C=C(Nc2ccccc2C(=O)O)c2ccccc2C1=O	-2	20	2	0	25	-4	.	.
COCCn1c(SCC(=O)N2CCCC2=O)nc2sc(C)c(C)c2c1=O	2	1	5	.	76*	-1	6	18
CNCCCOc1cccc(Oc2ccccc2)c1	3	3	3	-20	46*	0	5	2
SMILES	GLD-1 TGE inh	Bcl-xL primary	E coli Lon inh	EBV gp42 inh	MCL1 BIM primary	MEX-5 binding	Bcl-xL conf	MCL1 inh confirm
COc1ccc(/C=C/c2nc(S(=O)(=O)c3ccccc3)c(N(C)C)o2)cc1OC	2	7	-5	.	1	.	.	.
Cc1cc(=O)oc2c3c4c(cc12)OCCN4CCC3	-7	60*	-9	65*	64*	-15	47*	41*
CC1(C)C(/C=C/C=C/C=C/C=C2\N(CCCCS(=O)(=O)O)c3ccc4ccccc4c3C2(C)C)=[N+](CCCCS(=O)(=O)[O-])c2ccc3ccccc3c21	0	85*	-26	.	90*	.	68*	74*
CSc1nnc(N2C(=O)C(O)=C(C(=O)c3ccco3)C2c2ccc(F)cc2)s1 (stereo not given)	83*	80*	-4	.	71*	-22	43*	55*
O=C(NCc1n[nH]c(=S)n1-c1ccc([N+](=O)[O-])cc1)c1ccc(S(=O)(=O)N2CCOCC2)cc1	7	-22	4	4	-18	-1	.	.
CCC1=NN(C(=O)CCc2ccc3c(c2)OCO3)C(O)(C(F)(F)F)C1 (stereo not given)	-8	-5	-2	-11	-21	-5	.	.
O=C(CCc1ccccc1)Oc1ccccc1[N+](=O)[O-]	3	7	.	.	73*	0	3	-1
O=C1CCC(C(=O)OCC(=O)N2N=C3/C(=C/c4ccccc4)CCCC3C2c2ccccc2)N1 (stereo not given)	-2	1	3	-17	-9	2	.	.
CC(=O)Nc1ccc(NC(=O)C(C)OC(=O)C2CCCCC2)cc1 (stereo not given)	21	18	17	.	151*	.	2	9
Cc1ccc(S(=O)(=O)C(C#N)c2nc3ccccc3nc2N2CCCC2)cc1 (stereo not given)	57*	83*	-11	91*	75*	-4	64*	63*
CCc1ccc[n+](-c2nc3ccccc3nc2C(=C=[N-])C#N)c1	50*	88*	-25	37	84*	-13	21	27
CCCn1c(=O)c2ccccc2n2c(SCc3cc(=O)oc4ccc5ccccc5c34)nnc12	31*	35*	-7	-17	40*	0	18	27
O=c1n(CC2CO2)c(=O)n(CC2CO2)c(=O)n1CC1CO1 (stereo not given)	.	.	-13	.	.	.	.	.
COC(=O)CCCC1=CC2=CC(=O)C(C)(OC(=O)c3cccs3)C(=O)C2=CO1 (stereo not given)	93*	105*	.	.	122*	-49*	53*	69*
NC(=O)C1CC2(C1)CC(C(N)=O)C2 (stereo not given)	.	.	-8	.	.	.	.	.
O=C(CSc1ccc(-c2ccco2)nn1)Nc1ccccc1	5	9	0	-14	7	1	.	.
